According to publication PMC7862700, “An all-to-all approach to the identification of sequence-specific readers for epigenetic DNA modifications on cytosine”:

Tests used:
Experiment in all cases: DAPPL (digital affinity profiling via proximity ligation, sequencing); 10 mM Tris-HCl pH 7.5, 50 mM NaCl, 1 mM DTT, 4% glycerol, room temperature, 30 min; GST-TFs on glutathione beads, 16-mer random dsDNA library, 0.1% formaldehyde crosslink after washing; high values mean tight binding
[1] = target: T1, FEV (Homo sapiens, UniProt Q99581 1-238); details: protein: recombinant; tags: N-terminal GST; dsDNA, one strand shown
T1 sequence: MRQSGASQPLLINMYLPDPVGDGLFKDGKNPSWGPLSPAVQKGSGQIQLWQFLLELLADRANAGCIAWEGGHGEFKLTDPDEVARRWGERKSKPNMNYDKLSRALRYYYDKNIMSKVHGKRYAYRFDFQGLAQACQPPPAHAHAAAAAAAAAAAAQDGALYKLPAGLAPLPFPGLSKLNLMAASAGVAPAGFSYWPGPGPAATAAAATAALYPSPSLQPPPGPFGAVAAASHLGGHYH
How it was run: (§1)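 The binding signal reported is, for every hexamer, its read frequency for a factor over its read frequency for the tag-only sample. Reads came from pools of yeast-expressed, GST-fused human transcription factors on glutathione beads, barcoded with DNA and mixed with that sample, which were incubated with 200 nmole of a random double-stranded 16-mer DNA library in Tris/NaCl/DTT/glycerol buffer at room temperature for 30 min. After washing, the pools were crosslinked with 0.1% formaldehyde, proximity-ligated with BsaI/T4 ligase for 1 h at 37 °C, PCR-amplified and sequenced on an Illumina NextSeq500.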

[2] = target: ETV5 (Homo sapiens, UniProt P41161 1-510); details: protein: recombinant; tags: N-terminal GST; dsDNA, one strand shown
Sequence of ETV5 (P41161 whole entry): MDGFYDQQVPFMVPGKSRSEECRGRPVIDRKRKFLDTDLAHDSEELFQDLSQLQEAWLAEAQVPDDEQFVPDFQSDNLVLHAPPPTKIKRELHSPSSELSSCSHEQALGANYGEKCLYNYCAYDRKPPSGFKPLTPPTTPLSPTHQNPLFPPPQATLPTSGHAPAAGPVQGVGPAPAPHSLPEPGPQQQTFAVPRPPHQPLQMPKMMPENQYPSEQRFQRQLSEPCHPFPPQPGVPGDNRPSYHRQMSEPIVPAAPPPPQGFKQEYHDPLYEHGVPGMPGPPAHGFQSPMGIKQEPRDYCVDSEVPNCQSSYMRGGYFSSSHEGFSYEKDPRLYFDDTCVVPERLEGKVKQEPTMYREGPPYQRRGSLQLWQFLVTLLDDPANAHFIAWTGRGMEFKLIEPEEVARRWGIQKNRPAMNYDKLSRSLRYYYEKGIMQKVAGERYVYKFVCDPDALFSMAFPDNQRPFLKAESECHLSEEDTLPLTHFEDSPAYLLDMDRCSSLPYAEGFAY
How it was run: as §1

[3] = target: HSF1 (Homo sapiens, UniProt Q00613 1-529); details: protein: recombinant; tags: N-terminal GST; chain copies: 3; dsDNA, one strand shown
Sequence of HSF1 (Q00613 whole entry): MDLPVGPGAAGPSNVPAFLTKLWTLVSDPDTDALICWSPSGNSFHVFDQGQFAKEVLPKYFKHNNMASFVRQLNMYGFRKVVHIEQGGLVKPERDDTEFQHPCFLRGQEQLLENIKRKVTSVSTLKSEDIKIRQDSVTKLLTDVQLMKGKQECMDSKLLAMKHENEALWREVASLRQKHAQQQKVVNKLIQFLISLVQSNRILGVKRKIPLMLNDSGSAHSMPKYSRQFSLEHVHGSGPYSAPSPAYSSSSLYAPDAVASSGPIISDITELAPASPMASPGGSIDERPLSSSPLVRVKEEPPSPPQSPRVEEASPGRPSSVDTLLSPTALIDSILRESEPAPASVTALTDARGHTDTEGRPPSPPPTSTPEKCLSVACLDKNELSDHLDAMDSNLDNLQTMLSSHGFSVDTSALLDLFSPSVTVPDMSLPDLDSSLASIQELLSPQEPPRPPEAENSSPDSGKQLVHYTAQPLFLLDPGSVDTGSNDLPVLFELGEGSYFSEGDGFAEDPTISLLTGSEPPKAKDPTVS
How it was run: as §1

[4] = target: T2, SPIC (Homo sapiens, UniProt Q8N5J4 1-248); details: protein: recombinant; tags: N-terminal GST; dsDNA, one strand shown
T2 sequence: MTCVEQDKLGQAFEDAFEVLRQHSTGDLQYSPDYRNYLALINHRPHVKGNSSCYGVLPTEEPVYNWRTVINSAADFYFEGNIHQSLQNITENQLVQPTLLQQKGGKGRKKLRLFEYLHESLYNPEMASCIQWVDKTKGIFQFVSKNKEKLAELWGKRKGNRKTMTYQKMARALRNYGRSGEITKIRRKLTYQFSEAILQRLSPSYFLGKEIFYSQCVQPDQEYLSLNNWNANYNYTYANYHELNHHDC
How it was run: as §1

[5] = target: ELF4 (Homo sapiens, UniProt Q99607 1-663); details: protein: recombinant; tags: N-terminal GST; dsDNA, one strand shown
Sequence of ELF4 (Q99607 whole entry): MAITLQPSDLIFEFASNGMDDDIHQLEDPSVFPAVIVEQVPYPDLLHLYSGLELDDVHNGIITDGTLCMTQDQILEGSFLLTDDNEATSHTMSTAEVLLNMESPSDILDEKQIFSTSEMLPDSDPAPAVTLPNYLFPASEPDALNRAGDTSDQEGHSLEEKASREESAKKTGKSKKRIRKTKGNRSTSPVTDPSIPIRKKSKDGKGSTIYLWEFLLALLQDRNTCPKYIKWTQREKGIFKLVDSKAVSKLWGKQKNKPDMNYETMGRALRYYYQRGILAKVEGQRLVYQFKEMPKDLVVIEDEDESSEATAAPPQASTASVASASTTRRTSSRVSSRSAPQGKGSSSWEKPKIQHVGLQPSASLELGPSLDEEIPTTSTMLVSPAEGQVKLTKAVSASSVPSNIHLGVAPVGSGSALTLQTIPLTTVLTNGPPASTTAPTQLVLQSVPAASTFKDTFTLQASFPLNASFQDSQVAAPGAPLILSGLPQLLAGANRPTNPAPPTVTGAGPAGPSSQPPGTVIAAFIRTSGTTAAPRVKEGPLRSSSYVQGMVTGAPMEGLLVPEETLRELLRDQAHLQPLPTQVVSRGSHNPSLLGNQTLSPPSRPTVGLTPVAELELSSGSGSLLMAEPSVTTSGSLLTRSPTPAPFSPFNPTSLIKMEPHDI
How it was run: as §1

[6] = target: T3, ELK4 (Homo sapiens, UniProt P28324-2 1-405); details: protein: recombinant; tags: N-terminal GST; dsDNA, one strand shown
T3 sequence: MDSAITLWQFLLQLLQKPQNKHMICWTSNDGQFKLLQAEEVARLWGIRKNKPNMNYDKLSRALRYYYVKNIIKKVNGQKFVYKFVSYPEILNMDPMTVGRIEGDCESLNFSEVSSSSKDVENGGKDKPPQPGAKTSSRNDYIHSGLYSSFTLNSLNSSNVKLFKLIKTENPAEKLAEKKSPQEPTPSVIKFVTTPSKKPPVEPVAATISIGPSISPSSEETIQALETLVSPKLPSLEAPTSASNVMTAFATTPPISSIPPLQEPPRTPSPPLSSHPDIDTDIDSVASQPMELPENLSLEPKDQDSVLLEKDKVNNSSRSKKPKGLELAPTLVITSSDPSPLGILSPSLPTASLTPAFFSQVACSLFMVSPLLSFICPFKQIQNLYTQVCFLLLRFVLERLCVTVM
How it was run: as §1

[7] = target: T4, ETV2 (Homo sapiens, UniProt O00321 1-342); details: protein: recombinant; tags: N-terminal GST; dsDNA, one strand shown
T4 sequence: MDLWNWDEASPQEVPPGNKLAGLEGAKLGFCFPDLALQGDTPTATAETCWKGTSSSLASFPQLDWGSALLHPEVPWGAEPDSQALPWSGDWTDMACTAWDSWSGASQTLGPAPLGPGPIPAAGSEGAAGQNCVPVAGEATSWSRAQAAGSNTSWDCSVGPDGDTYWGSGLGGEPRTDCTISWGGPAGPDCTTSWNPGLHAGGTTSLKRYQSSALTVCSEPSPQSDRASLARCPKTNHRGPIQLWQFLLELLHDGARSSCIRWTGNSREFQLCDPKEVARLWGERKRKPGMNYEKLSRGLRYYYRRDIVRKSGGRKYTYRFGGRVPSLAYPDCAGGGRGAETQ
How it was run: as §1

[8] = target: T5, ELF3 (Homo sapiens, UniProt P78545 1-371); details: protein: recombinant; tags: N-terminal GST; dsDNA, one strand shown
T5 sequence: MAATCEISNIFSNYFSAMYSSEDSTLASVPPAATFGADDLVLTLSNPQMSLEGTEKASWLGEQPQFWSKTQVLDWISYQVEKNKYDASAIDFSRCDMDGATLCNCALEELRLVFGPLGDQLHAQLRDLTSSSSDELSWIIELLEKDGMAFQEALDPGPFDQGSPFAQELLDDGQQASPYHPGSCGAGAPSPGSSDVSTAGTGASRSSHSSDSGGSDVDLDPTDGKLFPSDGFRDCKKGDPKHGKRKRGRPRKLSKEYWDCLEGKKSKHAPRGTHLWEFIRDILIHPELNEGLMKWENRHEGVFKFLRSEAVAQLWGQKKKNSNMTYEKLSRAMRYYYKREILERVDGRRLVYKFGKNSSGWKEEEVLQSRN
How it was run: as §1

[9] = target: ETV1 (Homo sapiens, UniProt P50549 1-477); details: protein: recombinant; tags: N-terminal GST; dsDNA, one strand shown
Sequence of ETV1 (P50549 whole entry): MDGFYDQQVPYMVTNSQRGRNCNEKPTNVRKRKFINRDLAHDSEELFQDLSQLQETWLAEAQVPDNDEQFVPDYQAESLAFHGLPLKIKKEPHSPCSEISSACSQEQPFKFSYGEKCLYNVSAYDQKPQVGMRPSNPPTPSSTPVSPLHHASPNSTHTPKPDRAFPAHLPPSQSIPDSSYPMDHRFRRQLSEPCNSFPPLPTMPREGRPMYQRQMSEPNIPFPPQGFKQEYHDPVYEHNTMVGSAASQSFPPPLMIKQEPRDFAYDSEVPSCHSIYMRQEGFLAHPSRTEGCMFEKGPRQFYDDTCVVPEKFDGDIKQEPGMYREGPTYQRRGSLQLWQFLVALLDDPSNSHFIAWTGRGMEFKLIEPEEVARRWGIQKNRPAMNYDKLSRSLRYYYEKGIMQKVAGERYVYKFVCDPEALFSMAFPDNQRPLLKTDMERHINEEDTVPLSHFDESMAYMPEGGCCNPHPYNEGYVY
How it was run: as §1

[10] = target: T6, ERF (Homo sapiens, UniProt P50548 1-548); details: protein: recombinant; tags: N-terminal GST; dsDNA, one strand shown
T6 sequence: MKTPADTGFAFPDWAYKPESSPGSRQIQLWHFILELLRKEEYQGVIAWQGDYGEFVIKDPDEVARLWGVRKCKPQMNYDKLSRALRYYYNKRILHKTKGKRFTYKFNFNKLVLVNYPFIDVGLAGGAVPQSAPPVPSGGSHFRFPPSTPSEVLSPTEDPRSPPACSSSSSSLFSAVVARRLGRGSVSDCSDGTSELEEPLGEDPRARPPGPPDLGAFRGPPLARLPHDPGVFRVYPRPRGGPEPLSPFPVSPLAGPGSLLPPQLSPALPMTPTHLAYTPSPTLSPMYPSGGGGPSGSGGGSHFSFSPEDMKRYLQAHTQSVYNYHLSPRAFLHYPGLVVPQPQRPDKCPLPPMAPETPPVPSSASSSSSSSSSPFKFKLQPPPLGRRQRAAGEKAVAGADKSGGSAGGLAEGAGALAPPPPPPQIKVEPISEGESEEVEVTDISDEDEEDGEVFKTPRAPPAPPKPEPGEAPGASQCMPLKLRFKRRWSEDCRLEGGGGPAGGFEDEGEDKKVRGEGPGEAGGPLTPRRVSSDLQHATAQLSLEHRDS
How it was run: as §1

[11] = target: T7, ETV3L (Homo sapiens, UniProt Q6ZN32 1-361); details: protein: recombinant; tags: N-terminal GST; dsDNA, one strand shown
T7 sequence: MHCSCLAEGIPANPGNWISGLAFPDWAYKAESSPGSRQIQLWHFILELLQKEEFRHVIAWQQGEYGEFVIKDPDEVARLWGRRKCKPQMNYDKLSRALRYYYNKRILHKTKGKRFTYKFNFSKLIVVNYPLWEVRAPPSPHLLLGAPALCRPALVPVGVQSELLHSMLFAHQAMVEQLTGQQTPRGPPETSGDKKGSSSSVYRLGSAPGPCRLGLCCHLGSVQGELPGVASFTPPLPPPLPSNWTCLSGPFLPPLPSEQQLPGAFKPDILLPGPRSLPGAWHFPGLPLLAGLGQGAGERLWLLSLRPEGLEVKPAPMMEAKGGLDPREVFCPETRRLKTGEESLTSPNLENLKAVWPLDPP
How it was run: as §1

[12] = target: T8, ETS2 (Homo sapiens, UniProt P15036 1-469); details: protein: recombinant; tags: N-terminal GST; dsDNA, one strand shown
T8 sequence: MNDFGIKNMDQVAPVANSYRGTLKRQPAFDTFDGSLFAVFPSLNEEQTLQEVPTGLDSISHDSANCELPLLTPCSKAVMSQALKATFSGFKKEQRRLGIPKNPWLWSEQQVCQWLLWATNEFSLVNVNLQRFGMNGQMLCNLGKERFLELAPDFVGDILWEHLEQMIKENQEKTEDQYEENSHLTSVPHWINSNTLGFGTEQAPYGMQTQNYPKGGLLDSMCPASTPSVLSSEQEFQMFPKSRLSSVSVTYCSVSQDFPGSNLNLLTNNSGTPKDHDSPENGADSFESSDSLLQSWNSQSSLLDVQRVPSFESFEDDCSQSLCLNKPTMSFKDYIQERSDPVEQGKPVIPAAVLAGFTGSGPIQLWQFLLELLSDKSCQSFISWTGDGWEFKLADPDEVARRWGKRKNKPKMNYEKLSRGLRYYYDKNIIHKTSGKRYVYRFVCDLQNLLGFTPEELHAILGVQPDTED
How it was run: as §1

[13] = target: T9, SPDEF (Homo sapiens, UniProt O95238 1-335); details: protein: recombinant; tags: N-terminal GST; dsDNA, one strand shown
T9 sequence: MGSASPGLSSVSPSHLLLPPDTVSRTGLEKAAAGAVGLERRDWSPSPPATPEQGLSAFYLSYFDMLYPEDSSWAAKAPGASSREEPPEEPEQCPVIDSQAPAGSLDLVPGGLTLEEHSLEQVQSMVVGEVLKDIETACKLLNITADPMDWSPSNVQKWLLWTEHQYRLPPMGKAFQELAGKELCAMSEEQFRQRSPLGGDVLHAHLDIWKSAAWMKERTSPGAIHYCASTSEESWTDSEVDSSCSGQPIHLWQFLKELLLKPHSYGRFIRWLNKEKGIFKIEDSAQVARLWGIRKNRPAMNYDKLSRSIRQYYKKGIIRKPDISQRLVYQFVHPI
How it was run: as §1

[14] = target: T10, ETV7 (Homo sapiens, UniProt Q9Y603 1-341); details: protein: recombinant; tags: N-terminal GST; dsDNA, one strand shown
T10 sequence: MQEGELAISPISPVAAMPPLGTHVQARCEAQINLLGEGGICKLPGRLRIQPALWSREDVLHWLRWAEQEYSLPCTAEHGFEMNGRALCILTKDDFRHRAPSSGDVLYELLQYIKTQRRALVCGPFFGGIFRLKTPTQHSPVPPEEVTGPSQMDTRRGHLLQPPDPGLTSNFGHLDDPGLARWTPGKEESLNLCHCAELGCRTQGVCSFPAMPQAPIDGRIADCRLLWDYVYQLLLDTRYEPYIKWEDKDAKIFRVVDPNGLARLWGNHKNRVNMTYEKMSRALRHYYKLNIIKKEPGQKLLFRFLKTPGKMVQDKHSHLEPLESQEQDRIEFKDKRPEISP
How it was run: as §1

[15] = target: T11, ELF5 (Homo sapiens, UniProt Q9UKW6-2 1-255); details: protein: recombinant; tags: N-terminal GST; dsDNA, one strand shown
T11 sequence: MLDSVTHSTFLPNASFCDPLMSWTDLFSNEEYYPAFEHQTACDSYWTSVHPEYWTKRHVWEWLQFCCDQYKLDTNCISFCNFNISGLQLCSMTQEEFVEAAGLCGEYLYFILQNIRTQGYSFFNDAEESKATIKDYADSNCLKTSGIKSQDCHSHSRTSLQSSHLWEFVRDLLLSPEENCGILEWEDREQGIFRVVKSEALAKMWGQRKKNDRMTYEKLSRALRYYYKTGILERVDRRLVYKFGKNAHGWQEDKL
How it was run: as §1

[16] = target: T12, ETV3 (Homo sapiens, UniProt P41162-2 1-143); details: protein: recombinant; tags: N-terminal GST; dsDNA, one strand shown
T12 sequence: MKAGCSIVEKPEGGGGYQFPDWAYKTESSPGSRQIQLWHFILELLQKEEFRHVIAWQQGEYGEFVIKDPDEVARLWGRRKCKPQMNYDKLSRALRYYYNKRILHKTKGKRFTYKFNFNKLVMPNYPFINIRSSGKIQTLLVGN
How it was run: as §1

[17] = target: ETV6 (Homo sapiens, UniProt P41212 1-452); details: protein: recombinant; tags: N-terminal GST; dsDNA, one strand shown
Sequence of ETV6 (P41212 whole entry): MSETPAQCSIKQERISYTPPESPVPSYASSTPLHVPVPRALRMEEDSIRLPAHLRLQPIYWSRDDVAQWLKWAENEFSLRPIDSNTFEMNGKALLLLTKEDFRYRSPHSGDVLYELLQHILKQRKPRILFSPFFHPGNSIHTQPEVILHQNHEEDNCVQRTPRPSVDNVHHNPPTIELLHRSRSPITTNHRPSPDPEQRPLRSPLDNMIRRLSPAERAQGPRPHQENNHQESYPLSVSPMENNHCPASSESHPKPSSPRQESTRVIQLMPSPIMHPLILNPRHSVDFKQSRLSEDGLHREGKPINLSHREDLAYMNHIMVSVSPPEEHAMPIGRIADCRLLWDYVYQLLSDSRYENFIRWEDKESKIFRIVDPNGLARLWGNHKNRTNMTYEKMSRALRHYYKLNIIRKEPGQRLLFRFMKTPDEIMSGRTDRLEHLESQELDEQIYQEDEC
How it was run: as §1

For GCGTTC, the binding signal [1] was 1.07 fold enrichment (6-mer frequency, TF over GST control), the binding signal [2] was 1.17 fold enrichment (6-mer frequency, TF over GST control) and the binding signal [3] was 1.1 fold enrichment (6-mer frequency, TF over GST control). For the same sequence, the binding signal [4] was 1.11 fold enrichment (6-mer frequency, TF over GST control), the binding signal [5] was 1.1 fold enrichment (6-mer frequency, TF over GST control) and the binding signal [6] was 1.02 fold enrichment (6-mer frequency, TF over GST control). The binding signal [7] was 1.23 fold enrichment (6-mer frequency, TF over GST control), the binding signal [8] was 1.15 fold enrichment (6-mer frequency, TF over GST control) and the binding signal [9] was 1.28 fold enrichment (6-mer frequency, TF over GST control). For the same sequence, the binding signal [10] was 1.11 fold enrichment (6-mer frequency, TF over GST control), the binding signal [11] was 1.15 fold enrichment (6-mer frequency, TF over GST control) and the binding signal [12] was 1.21 fold enrichment (6-mer frequency, TF over GST control). For the same sequence, the binding signal [13] was 1.02 fold enrichment (6-mer frequency, TF over GST control), the binding signal [14] was 1.23 fold enrichment (6-mer frequency, TF over GST control) and the binding signal [15] was 1.03 fold enrichment (6-mer frequency, TF over GST control). The binding signal [16] was 1.11 fold enrichment (6-mer frequency, TF over GST control) and the binding signal [17] was 1.12 fold enrichment (6-mer frequency, TF over GST control).
